A number with no mark means an inactive call. Inconclusive results are not listed. Activity calls are given as the source filed them. Unless noted, calls follow the shape of the dose curve; as a rule, active = well fitted curve in either direction with a large enough effect (not every such curve was filed as active); inconclusive = small, poorly fitted or top-dose-only effect, or another doubt; inactive = flat fitted curve, though single readings scatter.
What was measured:
[1] = biological target: Lysosomal acid glucosylceramidase (Homo sapiens) (UniProt P04062); experiment: Glucocerebrosidase-p2 (AID 348; in the data active = potency below about 10 µM; also: potency is read from the fitted curve at half-maximal effect); details: purified GBA, blue fluorogenic substrate, 40 min
In short: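 Compounds titrated from 0.6 nM upwards against 0.2 nM enzyme in pH 5.9 citric acid/KH2PO4, taurocholate, tween-20; blue fluorogenic substrate 80 uM, 40 min room temperature, stopped and read Ex 365/Em 440 for AC50.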

[2] = AP1 Signaling Pathway (AID 357); details: ME-180 AP-1-bla reporter, EGF-induced, beta-lactamase ratio, 5 h; at 7.69 µM (top of the series) unless noted;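 also: ME-180 reporter cells stimulated with EGF at its EC50 level; % is scaled to controls: 0 for no effect and ±100 for the full control effect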
In short: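 First, ME-180 AP-1-bla cells were cultured overnight at 37 °C in low-serum Opti-MEM. Next, titrated compounds with EC50 EGF were incubated 5 hours. Finally, CCF4 was added for 2.5 hours and the 460/530 nm ratio recorded.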

[3] = NFAT Signaling Pathway (AID 444); details: Jurkat NFAT-bla M1, carbachol, beta-lactamase ratio, 5 h; at 7.69 µM (top of the series) unless noted;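 also: carbachol stimulus at about its EC50 of 1 µM final; % is scaled to controls: 0 for no effect and ±100 for the full control effect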
In short: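 Read-out: CCF4 FRET ratio (460 nm/530 nm) after 1 h RT dye loading, used for %activity and AC50 from titration series. Cells: Jurkat NFAT-β-lactamase/M1 line, treated with compound plus 1 uM carbachol for 5 h, 37 °C.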

[4] = Stat Signaling Pathway (AID 446); details: ME-180 SIE beta-lactamase reporter, IL-6 stimulated, 5 h; at 7.69 µM (top of the series) unless noted;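 also: ME-180 cervical cancer cells given 40 pM IL-6 alongside compound; SIE-controlled beta-lactamase reporter measured as 460/530 nm FRET emission ratio; % is scaled to controls: 0 for no effect and ±100 for the full control effect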
In short: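 IL-6/STAT signaling read in ME-180 cells via an SIE beta-lactamase reporter. Stimulus was 40 pM IL-6 (its AC50) for 5 hrs, so both activation and inhibition register.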

[5] = biological target: Glucocorticoid receptor (Homo sapiens) (UniProt P04150); experiment: GR-EFC Redistribution (AID 451; calls by dose curve; also: potency is read from the fitted curve at half-maximal effect); details: CHO-K1 GR-EFC translocation, beta-gal luminescence, 2 h
In short: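 Translocation of GR-ED fusion to nuclear EA restores b-gal, read by luminescence after 1 h room-temperature detection. Engineered CHO-K1 biosensor cells, 1,000/well, exposed 2 h at 37 C to titrations up to 46 uM final.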

[6] = biological target: Mitogen-activated protein kinase 10 (Mus musculus) (UniProt Q61831); experiment: JNK3 AlphaScreen Assay (AID 530); details: JNK3 lysate, c-Jun phosphorylation; series mostly up to 57.1 µM;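 also: kinase came from lysate of stimulated human HepG2 cells; signal reports phosphorylation of biotinylated GST-cJun 1-79 at Ser73 with 10 µM ATP; % is scaled to controls: 0 for no effect and ±100 for the full control effect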
In short: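 Compound titrations were preincubated 15 minutes at room temperature with substrate, antibody and pre-activated JNK3-containing HepG2 lysate. Reactions were started with 10 uM ATP and stopped with EDTA-containing bead buffer for AlphaScreen detection.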

[7] = biological target: 3',5'-cyclic-AMP phosphodiesterase 4B (Homo sapiens) (UniProt Q07343); experiment: qHTS Assay for Inhibitors of PDE-IV (AID 607; active = well fitted activation curve with a large enough effect in the main read-out, with a control signal flat, not every such curve was filed as active; also: % of control where 0% means no effect); details: HEK293 ACTOne CNG channel cells, membrane potential fluorescence; series mostly up to 22.9 µM
In short: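 Live HEK293 cells with a modified cyclic nucleotide-gated (CNG) channel report intracellular cAMP via membrane-potential dye fluorescence (ex 535/em 590 nm). Endogenous PDE-IV was targeted. Compounds were tested at up to 22.9 uM final; RO 20-1724 100 uM served as control.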

[8] = biological target: Cytochrome P450 2C9 (Homo sapiens) (UniProt P11712); experiment: qHTS Assay for Inhibitors and Substrates of Cytochrome P450 2C9 (AID 883; active = well fitted curve in the direction sought with a large enough effect; an effect the other way counts as inactive or inconclusive; also: potency is read from the fitted curve at half-maximal effect; nearly all actives have a fitted effect of over 60% in size); details: recombinant CYP2C9, luciferin-H luminescence, 60 min; series mostly up to 57.1 µM
In short: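 Inhibition of CYP2C9 is scored as loss of luminescence, with 57uM sulphaphenazole defining 100% inhibition. Substrate Luciferin-H is used at 100uM, equal to its KM; enzyme at 10nM in 25mM KPO4, 60 min at 37C with NADPH regeneration.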

[9] = biological target: Cytochrome P450 3A4 (Homo sapiens) (UniProt P08684); experiment: qHTS Assay for Inhibitors and Substrates of Cytochrome P450 3A4 (AID 884; active = well fitted curve in the direction sought with a large enough effect; an effect the other way counts as inactive or inconclusive; also: nearly all actives have a fitted effect of over 50% in size; also: potency is read from the fitted curve at half-maximal effect); details: recombinant CYP3A4, Luciferin-PPXE luminescence; series mostly up to 57.1 µM
In short: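 20 nM human CYP3A4 with 25 uM Luciferin-PPXE (at KM) in 200 mM KPO4, preincubated 10 min with compound; NADPH regeneration started a 60 min RT reaction. Luciferin detected by luminescence, normalized to 57 uM ketoconazole as full inhibition.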

[10] = biological target: Cytochrome P450 3A4 (Homo sapiens) (UniProt P08684); experiment: qHTS Assay for Activators of Cytochrome P450 3A4 (AID 885; active = well fitted curve in the direction sought with a large enough effect; an effect the other way counts as inactive or inconclusive; also: nearly all actives have a fitted effect of over 65% in size); details: recombinant CYP3A4, Luciferin-PPXE luminescence, 60 min; series mostly up to 57.1 µM
In short: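 Quantitative HTS format: compounds preincubated with 20nM human CYP3A4 and Luciferin-PPXE substrate at KM, reaction started by NADPH regeneration, stopped after 60 min, luciferase luminescence read 20 min later.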

[11] = biological target: Cytochrome P450 2C19 (Homo sapiens) (UniProt P33261); experiment: qHTS Assay for Inhibitors and Substrates of Cytochrome P450 2C19 (AID 899; active = well fitted curve in the direction sought with a large enough effect; an effect the other way counts as inactive or inconclusive; also: nearly all actives have a fitted effect of over 60% in size; also: potency is read from the fitted curve at half-maximal effect); details: recombinant CYP2C19, luciferin-H EGE luminescence; series mostly up to 57.1 µM
In short: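 5nM enzyme + 10uM Luciferin-H EGE (=KM), 50mM KPO4; cpd pin-transferred, 10 min 37C; NADPH regen, 60 min 37C; stopped w/ luciferin detection reagent, 20 min; luminescence. Normalized to 57uM ketoconazole (AC100).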

[12] = Primary qHTS for small molecule stabilizers of the endoplasmic reticulum resident proteome: Secreted ER Calcium Modulated Protein (SERCaMP) assay (AID 1508630; active = well fitted curve in the direction sought with a large enough effect; an effect the other way counts as inactive or inconclusive; also: % is scaled to controls: 0 for no effect and ±100 for the full control effect); details: SH-SY5Y GLuc-SERCaMP (Gaussia luciferase released on ER calcium loss) secretion, thapsigargin, luminescence; series mostly up to 38.4 µM
In short: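 GLuc-SERCaMP-expressing SH-SY5Y cells, pretreated 16 h with compound, are challenged with thapsigargin to empty ER calcium stores; after 4 h, coelenterazine is added directly to the medium and luminescence is imaged.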

[13] = qHTS Assay for Identification of Small Molecule Agonists for Hypoxia Response Element Signaling Pathway (AID 914; active = well fitted activation curve with a large enough effect in the signal ratio, with a control signal flat, not every such curve was filed as active; the % refers to the signal ratio; also: % of control where 0% means no effect); details: ME-180 HRE-bla reporter, beta-lactamase ratio, CoCl2, 17 h; activation: active compounds read high
In short: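 ME-180 cells carrying an HRE-driven beta-lactamase reporter were treated with compounds in a titration series plus an EC50 level of CoCl2 for 17 h at 37 degrees Celsius; CCF4 readout as the 460nm/530nm ratio gave AC50 values.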

[14] = biological target: Cytochrome P450 2D6 (Homo sapiens) (UniProt P10635); experiment: qHTS Assay for Inhibitors and Substrates of Cytochrome P450 2D6 (AID 891; active = well fitted curve in the direction sought with a large enough effect; an effect the other way counts as inactive or inconclusive; also: potency is read from the fitted curve at half-maximal effect; nearly all actives have a fitted effect of over 60% in size); details: recombinant CYP2D6, luciferin-ME EGE luminescence; series mostly up to 57.1 µM
In short: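 Human CYP2D6 (5 nM) with 30 uM Luciferin-ME EGE (at Km) in 100 mM KPO4, compound preincubated 10 min, then NADPH regeneration system for 60 min at room temperature. Luciferin read by luminescence; normalized to 1.43 uM quinidine.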

Chain of Cytochrome P450 2C19 (Homo sapiens) (P33261 whole entry, looked up): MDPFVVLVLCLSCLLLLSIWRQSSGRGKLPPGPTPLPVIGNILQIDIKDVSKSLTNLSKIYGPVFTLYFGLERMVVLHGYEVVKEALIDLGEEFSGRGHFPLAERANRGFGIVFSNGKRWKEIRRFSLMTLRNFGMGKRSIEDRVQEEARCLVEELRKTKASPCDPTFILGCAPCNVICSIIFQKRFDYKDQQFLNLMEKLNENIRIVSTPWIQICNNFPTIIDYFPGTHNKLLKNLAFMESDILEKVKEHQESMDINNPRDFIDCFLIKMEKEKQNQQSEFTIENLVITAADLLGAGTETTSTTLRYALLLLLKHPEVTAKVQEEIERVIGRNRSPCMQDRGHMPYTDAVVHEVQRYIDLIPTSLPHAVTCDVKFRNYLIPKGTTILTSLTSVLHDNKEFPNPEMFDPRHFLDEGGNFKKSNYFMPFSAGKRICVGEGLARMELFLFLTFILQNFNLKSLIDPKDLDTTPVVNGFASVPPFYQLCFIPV
Chain of Lysosomal acid glucosylceramidase (Homo sapiens) (P04062 whole entry, looked up): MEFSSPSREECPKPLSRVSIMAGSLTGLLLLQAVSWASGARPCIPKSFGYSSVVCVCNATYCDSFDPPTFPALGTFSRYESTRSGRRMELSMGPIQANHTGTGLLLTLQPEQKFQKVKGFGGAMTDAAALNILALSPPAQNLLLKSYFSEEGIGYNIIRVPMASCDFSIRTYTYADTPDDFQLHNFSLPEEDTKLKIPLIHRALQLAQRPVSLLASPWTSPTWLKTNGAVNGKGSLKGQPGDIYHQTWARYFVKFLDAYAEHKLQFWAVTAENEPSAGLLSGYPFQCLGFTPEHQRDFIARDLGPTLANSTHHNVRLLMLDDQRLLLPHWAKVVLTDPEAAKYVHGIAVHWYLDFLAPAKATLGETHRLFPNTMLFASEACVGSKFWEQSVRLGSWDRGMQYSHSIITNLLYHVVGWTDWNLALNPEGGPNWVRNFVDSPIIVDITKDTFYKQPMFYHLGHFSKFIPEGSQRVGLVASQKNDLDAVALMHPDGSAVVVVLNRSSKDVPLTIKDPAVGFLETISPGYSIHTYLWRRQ
Chain of Glucocorticoid receptor (Homo sapiens) (P04150 whole entry, looked up, the tested form may be a part): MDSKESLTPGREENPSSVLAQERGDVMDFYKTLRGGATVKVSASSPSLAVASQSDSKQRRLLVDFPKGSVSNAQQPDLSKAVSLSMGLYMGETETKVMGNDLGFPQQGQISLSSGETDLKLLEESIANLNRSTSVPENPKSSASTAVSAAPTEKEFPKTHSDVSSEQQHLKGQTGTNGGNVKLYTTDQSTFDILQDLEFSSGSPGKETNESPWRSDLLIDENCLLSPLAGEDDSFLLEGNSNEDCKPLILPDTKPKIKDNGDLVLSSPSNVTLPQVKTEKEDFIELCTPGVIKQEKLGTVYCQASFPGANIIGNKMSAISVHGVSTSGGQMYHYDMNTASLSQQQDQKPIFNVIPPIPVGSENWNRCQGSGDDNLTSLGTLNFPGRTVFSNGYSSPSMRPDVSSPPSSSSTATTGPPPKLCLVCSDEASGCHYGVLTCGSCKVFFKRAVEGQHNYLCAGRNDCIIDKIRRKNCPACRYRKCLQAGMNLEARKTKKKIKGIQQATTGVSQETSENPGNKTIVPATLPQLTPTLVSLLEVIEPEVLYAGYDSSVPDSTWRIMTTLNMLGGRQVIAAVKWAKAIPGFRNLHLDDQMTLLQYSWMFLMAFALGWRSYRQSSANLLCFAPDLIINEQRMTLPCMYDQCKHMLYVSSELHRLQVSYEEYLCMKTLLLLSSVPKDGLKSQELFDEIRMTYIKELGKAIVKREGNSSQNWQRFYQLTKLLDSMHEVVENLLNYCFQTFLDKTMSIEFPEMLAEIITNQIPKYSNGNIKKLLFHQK
Chain of Cytochrome P450 3A4 (Homo sapiens) (P08684 whole entry, looked up): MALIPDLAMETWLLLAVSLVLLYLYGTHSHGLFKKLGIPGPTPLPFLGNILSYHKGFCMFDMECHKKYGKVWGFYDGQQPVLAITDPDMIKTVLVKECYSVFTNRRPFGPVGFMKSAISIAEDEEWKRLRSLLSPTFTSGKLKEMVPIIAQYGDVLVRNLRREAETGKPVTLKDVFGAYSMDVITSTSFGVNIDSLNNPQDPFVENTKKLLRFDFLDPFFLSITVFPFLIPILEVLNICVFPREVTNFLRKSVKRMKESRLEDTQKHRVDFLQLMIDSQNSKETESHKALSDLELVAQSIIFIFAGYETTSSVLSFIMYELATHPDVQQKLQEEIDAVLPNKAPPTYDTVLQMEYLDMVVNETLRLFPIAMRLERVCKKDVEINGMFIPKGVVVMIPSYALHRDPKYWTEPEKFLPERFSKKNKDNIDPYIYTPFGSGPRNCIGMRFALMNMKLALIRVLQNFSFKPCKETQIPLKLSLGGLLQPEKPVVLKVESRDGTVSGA
Chain of 3',5'-cyclic-AMP phosphodiesterase 4B (Homo sapiens) (Q07343 whole entry, looked up): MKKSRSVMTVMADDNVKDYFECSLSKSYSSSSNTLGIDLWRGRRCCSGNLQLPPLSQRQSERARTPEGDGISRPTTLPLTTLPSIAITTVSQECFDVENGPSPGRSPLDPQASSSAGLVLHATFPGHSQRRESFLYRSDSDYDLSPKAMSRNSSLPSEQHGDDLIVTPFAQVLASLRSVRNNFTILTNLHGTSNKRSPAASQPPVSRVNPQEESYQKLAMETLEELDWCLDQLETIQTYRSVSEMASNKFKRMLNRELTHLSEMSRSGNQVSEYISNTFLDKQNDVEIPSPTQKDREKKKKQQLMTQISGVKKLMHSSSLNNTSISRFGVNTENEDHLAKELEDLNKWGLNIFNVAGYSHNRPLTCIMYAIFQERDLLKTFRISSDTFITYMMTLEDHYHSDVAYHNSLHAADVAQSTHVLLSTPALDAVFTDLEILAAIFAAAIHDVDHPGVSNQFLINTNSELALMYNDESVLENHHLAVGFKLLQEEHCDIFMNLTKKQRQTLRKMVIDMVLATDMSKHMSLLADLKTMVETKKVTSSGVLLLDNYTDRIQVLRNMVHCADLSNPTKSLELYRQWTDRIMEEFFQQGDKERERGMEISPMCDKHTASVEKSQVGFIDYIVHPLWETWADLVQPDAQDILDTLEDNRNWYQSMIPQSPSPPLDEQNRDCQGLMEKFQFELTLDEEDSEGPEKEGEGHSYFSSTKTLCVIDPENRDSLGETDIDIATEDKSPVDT
Chain of Cytochrome P450 2C9 (Homo sapiens) (P11712 whole entry, looked up): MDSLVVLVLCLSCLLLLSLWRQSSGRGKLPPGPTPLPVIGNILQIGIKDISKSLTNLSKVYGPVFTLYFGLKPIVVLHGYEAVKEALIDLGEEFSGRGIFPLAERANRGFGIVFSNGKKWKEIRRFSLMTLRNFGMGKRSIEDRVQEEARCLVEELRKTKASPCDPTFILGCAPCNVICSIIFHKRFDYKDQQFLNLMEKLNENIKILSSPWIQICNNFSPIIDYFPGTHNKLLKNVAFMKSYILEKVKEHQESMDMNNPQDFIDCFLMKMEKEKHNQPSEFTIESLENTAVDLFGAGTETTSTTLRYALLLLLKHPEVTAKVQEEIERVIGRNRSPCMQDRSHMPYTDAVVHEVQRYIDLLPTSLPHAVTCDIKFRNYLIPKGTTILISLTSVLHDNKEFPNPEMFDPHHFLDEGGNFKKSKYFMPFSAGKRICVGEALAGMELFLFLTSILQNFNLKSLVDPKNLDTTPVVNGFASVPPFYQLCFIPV
Chain of Cytochrome P450 2D6 (Homo sapiens) (P10635 whole entry, looked up): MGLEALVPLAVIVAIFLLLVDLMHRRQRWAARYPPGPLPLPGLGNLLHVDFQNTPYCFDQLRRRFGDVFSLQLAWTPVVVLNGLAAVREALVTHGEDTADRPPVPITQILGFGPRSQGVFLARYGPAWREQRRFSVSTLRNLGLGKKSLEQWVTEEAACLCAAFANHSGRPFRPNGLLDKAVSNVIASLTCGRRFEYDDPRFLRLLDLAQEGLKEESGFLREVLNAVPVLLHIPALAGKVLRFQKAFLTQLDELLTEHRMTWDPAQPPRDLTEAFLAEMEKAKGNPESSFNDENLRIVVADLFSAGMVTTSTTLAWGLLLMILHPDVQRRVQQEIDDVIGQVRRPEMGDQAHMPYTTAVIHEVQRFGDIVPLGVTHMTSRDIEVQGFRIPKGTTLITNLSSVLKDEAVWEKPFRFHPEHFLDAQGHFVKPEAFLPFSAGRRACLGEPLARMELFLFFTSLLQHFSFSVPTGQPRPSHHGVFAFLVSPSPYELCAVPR

Row | Compound | Potency [1] | activity change, negative = inhibition [2] | activity change, negative = inhibition [3] | activity, negative = inhibition [4] | Potency [5] | Potency [6] | Potency [7] | Potency [8] | Potency [9] | Potency [10] | Potency [11] | outcome [12] | activation [13] | Potency [14]
1 | O=S(=O)(c1ccccc1)N1CCC2(CCCN(c3ccccc3)C2)CC1 | > 11.4 µM | 17.4% | -15.8% | 7.82% | > 46 µM | inactive | inactive | 1.26 µM (active) | 3.98 µM (active) | inactive | 1.58 µM (active) | inactive | – | –
2 | O=C(Nc1ccccc1)N1CCC2(CCNCC2)CC1 | > 11.4 µM | -1.92% | -7.88% | 10.8% | > 46 µM | inactive | inactive | – | – | – | – | inactive | – | –
3 | COc1ccc(NC(=O)N2CC3(CCN(C(=O)c4cccc(F)c4)CC3)C2)cc1 | > 11.4 µM | -7.57% | -1.23% | 0.388% | > 46 µM | inactive | inactive | – | – | – | – | inactive | – | –
4 | COc1ccc(C(=O)N2CCC3(CCCN(c4ccccn4)C3)CC2)cc1 | > 11.4 µM | -4.8% | -8.78% | -3.02% | > 46 µM | inactive | inactive | – | – | – | – | inactive | – | –
5 | COCC(=O)N1CCC[C@@]2(CCN(Cc3nccs3)C2)C1 | > 11.4 µM | -2.92% | 0.146% | 4.7% | > 46 µM | inactive | inactive | – | – | inactive | – | inactive | – | –
6 | COCC(=O)N1CCC2(CC1)CCN(c1ccc(-c3ccccc3)cc1)CC2 | > 11.4 µM | -8.62% | 2.65% | -21.1% | > 46 µM | inactive | inactive | – | inactive | – | – | inactive | – | –
7 | O=C(Nc1cccc(F)c1)N1CC2(CCN(C(=O)c3ccncc3)CC2)C1 | > 11.4 µM | -11.4% | 9.26% | 1.8% | > 46 µM | inactive | – | – | – | – | inactive | inactive | – | –
8 | O=C(c1cccc(F)c1)N1CCC2(CCCN(c3ccccc3)C2)CC1 | > 11.4 µM | -4.36% | -1.29% | -11.8% | > 46 µM | inactive | inactive | – | – | – | 5.01 µM (active) | inactive | -3.27% | –
9 | O=S(=O)(c1ccccc1)N1CCC2(CCCN(C(c3ccccc3)c3ccccc3)C2)CC1 | > 11.4 µM | -2.18% | -9.54% | -3.12% | > 46 µM | inactive | inactive | – | 2 µM (active) | inactive | – | inactive | – | 0.501 µM (active)
10 | O=C(c1csnn1)N1CCC[C@@]2(CCN(Cc3ccccc3)C2)C1 | > 11.4 µM | -14.5% | 1.87% | -1.23% | > 46 µM | inactive | inactive | – | – | – | – | inactive | – | –
11 | N#Cc1cccc(NC(=O)N2CC[C@@]3(CCCN(C(=O)c4csnn4)C3)C2)c1 | > 11.4 µM | -20.4% | 10.2% | -5.12% | > 46 µM | inactive | inactive | – | – | – | – | inactive | – | –
12 | O=C(Nc1cccc(F)c1)N1CCC2(CC1)CCN(C(=O)c1cccc(F)c1)CC2 | > 11.4 µM | -7.86% | 3.68% | -6.46% | > 46 µM | inactive | inactive | – | – | – | – | inactive | – | –
